Screens: PubChem BioAssay, Broad Institute
This is a sample that favours compounds with a hit; in the whole collection about 0.47% have one here.
FadD28 binding – M. tuberculosis FadD28 bisubstrate binding inhibition; inhibition, % at 12.5 µM; actives 0.22% (n = 360,000); AID 588549; FadD28 bisubstrate probe binding, fluorescence polarization; in the data active means inhibition above about 8.5%, passing the limit was not always enough
TcdB GH inh – blocks C. difficile toxin B glycohydrolase activity | P18177 | actives 0.24% (n = 350,000) | TcdB glycohydrolase enzymatic assay, plate reader | inhibition, % at 9.99 µM; in the data active means inhibition above about 10%
Y pestis TopoI – inhibitors of Yersinia pestis topoisomerase I. AID 504884. Y. pestis Topo-I cleavage product accumulation, plate reader. activity, % at 10 µM. actives 0.064% (n = 360,000); in the data active means activity above about 50%, passing the limit was not always enough
Mtb BioA inh – BioA (M. tuberculosis) enzyme inhibition. purified M. tuberculosis BioA enzyme, plate reader. inhibition, % at 9.99 µM. actives 0.096% (n = 360,000). AID 602481; in the data active means inhibition above about 40%
Numbers without * were called inactive; u = inconclusive; x = not tested or not shown.

SMILES | FadD28 binding | TcdB GH inh | Y pestis TopoI | Mtb BioA inh
Cc1ccc(CNS(=O)(=O)c2ccc(-n3cnnn3)c(C)c2)cc1 | -3 | 1 | 0 | -1
CCCNC(=O)N1CC[C@@H]2[C@H]1c1cc(-c3ccccc3)ccc1N(C)[C@H]2CO | x | 12* | x | x
O=C(O)CC(C(=O)O)N1C(=O)/C(=C/C=C/c2ccco2)SC1=S (configuration not stated) | u | -1 | -14 | -1
CCCNC(=O)C[C@H]1CC[C@@H]2[C@H](COc3ccc(NC(=O)c4ccc(Cl)cc4)cc3C(=O)N2C)O1 | x | 15* | x | 6
O=C(O)C(Cc1ccccc1)N1C(=O)/C(=C/C=C/c2ccco2)SC1=S (configuration not stated) | 39* | -2 | -10 | 2
Cc1ccc(S(=O)(=O)N2CCCC2C(=O)Nc2ccc(O)cc2)cc1 (configuration not stated) | -2 | 10* | 9 | -1
CC(C)S(=O)(=O)c1nsc2nc(=O)c(/C=C3\C=Nc4ccccc43)c(N)n12 | 30* | 0 | 4 | 1
CC(Sc1nccn1C)C(=O)c1c(N)n(C)c(=O)n(C)c1=O (configuration not stated) | 0 | 24* | 5 | -2
Cc1cn2c(N)c(/C=C3\C=Nc4ccccc43)c(=O)nc2s1 | -4 | 0 | -2 | x
CC(Cl)C(=O)c1c(N)n(C)c(=O)n(C)c1=O (configuration not stated) | -1 | 0 | 2 | x
COc1ccc(C(=O)Nc2c(-c3cccs3)c(=O)c3ccccc3n2C)cc1 | 0 | 11* | 6 | x
NS(=O)(=O)c1ccc(Nc2nc(-c3ccc(O)cc3O)cs2)cc1 | 40* | x | -39 | x
CS(=O)(=O)Nc1nc2n(n1)C(c1ccccc1)C=C(c1ccc(Br)cc1)N2 (configuration not stated) | -3 | x | 8 | x
CC(=O)c1ccc(Nc2ccc(-c3ccccc3F)nn2)cc1 | -3 | 10* | 1 | x
COc1ccc(CNC(=O)CN(C(=O)c2snc(C(N)=O)c2N)c2ccc(F)cc2)cc1 | -3 | 0 | 17 | -3
CCCN(C(=O)CN1C(=O)NC2(CCCCCC2)C1=O)C1CCS(=O)(=O)C1 (configuration not stated) | 0 | x | 0 | 1
O=C(Nc1ccccc1F)N1CC(=O)N2[C@H](C1)[C@@H](c1ccc(C#Cc3ccccc3)cc1)[C@@H]2CO | x | -3 | x | x
N=C1c2ccccc2CN1NC(=O)CC12CC3CC(CC(C3)C1)C2 | 22* | 2 | 15 | x
COCCn1c(=S)[nH]c2sc3c(c2c1=O)CCC(C)C3 (configuration not stated) | 12* | 3 | -1 | 2
O=S(=O)(Cc1cccc(F)c1)c1c[nH]c2ccccc12 | -5 | 15* | -2 | 1
Cc1cc2nc3ccc(=[N+](C)C)cc-3sc2cc1N | 1 | x | 419* | x
C[C@@H]1CN([C@@H](C)CO)C(=O)Cc2cc(NC(=O)Cc3ccccc3)ccc2O[C@@H]1CN(C)C(=O)Nc1ccc(C(F)(F)F)cc1 | x | 0 | x | -5
Cc1ccc(Oc2c(CO)c(-c3ccccc3)nn2C)cc1 | 0 | 12* | 11 | x
Cc1ccc([N+](=O)[O-])cc1 | 1 | -1 | -4 | -1
O=C(CSc1nc2c(c(=O)n1-c1ccc(F)cc1)SCC2)N1CCCC1 | -3 | x | 4 | 26
SMILES | FadD28 binding | TcdB GH inh | Y pestis TopoI | Mtb BioA inh
COc1ccc(OC)c(/C=C/c2ccnc3ccccc23)c1 | -5 | 2 | 36 | x
COc1cc(Cl)cc(C(c2c(C(=O)O)[nH]c3ccccc23)c2c(C(=O)O)[nH]c3ccccc23)c1O | 33* | -1 | -12 | 0
COc1cc(C)ccc1OCCCOc1c(Cl)cccc1Cl | -1 | 0 | 47 | 0
CCn1cc(C(=O)NCc2cccc(C(F)(F)F)c2)c(=O)c2ccc(C)nc21 | -2 | 1 | -2 | -2
CC(C)(c1cc(Br)c(O)c(Br)c1)c1cc(Br)c(O)c(Br)c1 | 20* | 1 | 7 | 2
COc1ccc(-c2cc3cc(OC)c(OC)cc3cn2)cc1OC | -3 | 1 | 4 | x
COc1ccc(-n2c(=O)[nH]c3ccccc3c2=O)cc1 | -2 | x | -1 | 2
CN1c2ccc(-c3ccccc3)cc2[C@H]2[C@H](CCN2C(=O)CN2CCOCC2)[C@H]1CO | x | 14* | x | 24
Cc1[nH]n(-c2ncc(-c3ccccc3)s2)c(=O)c1C(c1ccc(Cl)cc1)C(C#N)C#N (configuration not stated) | 8.6* | 2 | -9 | x
CCOc1ccc(S(=O)(=O)NCCC(=O)NCc2ccccn2)cc1 | -1 | 11* | 10 | x
CCOc1cc(/C=N/O)ccc1OS(=O)(=O)c1ccc(C)cc1 | -4 | x | 14 | 0
COc1ccc(CN(Cc2nc3ccccc3c(=O)[nH]2)C(=O)C(C)(C)C)cc1 | 0 | x | 10 | -1
CSc1nsc(SCC(=O)NC2CCCCC2)n1 | -3 | x | -1 | -2
COc1cccc(NC(=O)Cn2cnc3c(oc4nc5c(cc43)CCCC5)c2=O)c1 | -2 | 0 | 2 | -1
COc1cccc(C(=O)Nc2cccnc2)c1 | 1 | 2 | 11 | x
Nc1c(C(=O)NCC2CCCO2)sc2nc3c(c(-c4ccco4)c12)CC/C3=C\c1ccco1 (configuration not stated) | 14* | 0 | 2 | -1
Cc1nc2cc(C)c(C)cc2s1 | -1 | 2 | -4 | x
CCOc1ccccc1-n1c(C)nc2cc(C(=O)O)ccc21 | 1 | 20* | 12 | x
COc1cc(/C=C/C(=O)OCC(=O)Nc2cccc(F)c2)ccc1O | 1 | 4 | -17 | 9
COC(=O)C1C(=O)C=C(Nc2ccc(F)cc2F)CC1c1ccc(OC)cc1 (configuration not stated) | -1 | 1 | 3 | 19
Cn1cnc([N+](=O)[O-])c1Sc1ccc(Br)cc1 | 0 | -1 | 6 | -2
CCOc1cc(/C=C2/NC(=O)N(CC(=O)Nc3cccc(C)c3)C2=O)ccc1OC | -1 | -2 | -2 | -1
COc1ccccc1-c1ccc(Nc2ccc(C(=O)N3CCOCC3)cc2)nn1 | 0 | x | -7 | -2
Cc1cccc(NC(=O)C(=O)NNC(=O)c2ccc(C(C)(C)C)cc2)c1 | -1 | 1 | -6 | -5
COCCn1c(SCC(=O)Nc2ccc(N3CCOCC3)cc2)nc2ccccc21 | 0 | x | 10 | x
SMILES | FadD28 binding | TcdB GH inh | Y pestis TopoI | Mtb BioA inh
CCC(C)NC(=O)CSc1nc2cc(S(=O)(=O)N3CCOCC3)ccc2n1CC (configuration not stated) | -2 | 11* | 2 | x
Cc1ccc(-c2cc(C(=O)Nc3ccc(S(=O)(=O)Nc4onc(C)c4C)cc3)[nH]n2)c(O)c1 | 14* | 1 | -3 | 3
COc1ccccc1CNC(=O)CNC(=O)N1CC(=O)Nc2ccccc21 | 0 | 11* | 1 | 0
Cc1cccc(NC(=O)CN2C(=O)N/C(=C/c3cc(C)n(-c4cccnc4)c3C)C2=O)c1 | 28* | 0 | -9 | x
O=C(O)c1ccc(Nc2nc(-c3cc4ccccc4oc3=O)cs2)cc1O | 30* | 0 | -16 | x
Cc1nn(Cc2ccc(Cl)cc2)c(C)c1NC(=O)c1cc(-c2ccco2)on1 | -1 | x | -3 | -1
